This is an account of results in PubChem BioAssay (Tox21).

Records with an inconclusive call do not appear. Entries that show only a call come without a potency. Active and inactive are the calls of the source. Calls follow the shape of the dose curve; as a rule, active = well fitted inhibition curve with a large enough effect in the signal ratio in the repeat runs (not every such curve was filed as active); inconclusive = weak or mixed curves, or effect the other way; inactive = no such curve, though single readings can be large or run the other way; the % refers to the signal ratio.
Potency is read from the fitted curve at half-maximal effect.

Sequence of Estrogen receptor beta (Homo sapiens) (Q92731 whole entry, looked up): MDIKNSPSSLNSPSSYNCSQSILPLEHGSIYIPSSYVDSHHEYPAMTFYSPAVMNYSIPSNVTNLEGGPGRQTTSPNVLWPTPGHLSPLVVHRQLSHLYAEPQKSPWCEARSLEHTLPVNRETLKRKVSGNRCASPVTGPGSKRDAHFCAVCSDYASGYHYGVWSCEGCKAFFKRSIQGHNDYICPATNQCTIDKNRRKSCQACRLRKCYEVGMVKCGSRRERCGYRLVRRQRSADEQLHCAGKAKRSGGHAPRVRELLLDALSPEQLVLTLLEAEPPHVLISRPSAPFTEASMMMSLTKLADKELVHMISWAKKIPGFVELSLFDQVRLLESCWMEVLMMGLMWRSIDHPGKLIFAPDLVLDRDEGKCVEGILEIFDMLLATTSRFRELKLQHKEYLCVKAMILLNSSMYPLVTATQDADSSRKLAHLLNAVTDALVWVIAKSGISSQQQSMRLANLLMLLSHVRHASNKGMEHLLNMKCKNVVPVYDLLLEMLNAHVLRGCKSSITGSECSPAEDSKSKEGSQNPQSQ

For the assay, the target named is Estrogen receptor beta (Homo sapiens) (UniProt Q92731). The assay can be described thus: qHTS assay to identify small molecule antagonists of the estrogen receptor beta (ER-beta) signaling pathway (AID 1259378). The following applies: ER-beta-UAS-bla HEK293T, beta-lactamase FRET ratio, 16 h; series mostly up to 92.4 µM. The text has this:
National Center for Advancing Translational Sciences [NCATS]
NIH Chemical Genomics Center [NCGC]
U.S. Environmental Protection Agency [EPA]
National Institutes of Environmental Health Sciences [NIEHS]
National Toxicology Program [NTP]
U.S. Food and Drug Administration [FDA]
Estrogen receptor (ER), a nuclear hormone receptor, plays an important role in development, metabolic homeostasis and reproduction. Two subtypes of ER, ER-alpha and ER-beta, have similar expression patterns with some uniqueness in both types. Endocrine disrupting chemicals (EDCs) and their interactions with steroid hormone receptors like ER causes disruption of normal endocrine function. To identify the compounds that inhibit ER signaling, an ER-beta-UAS-bla GripTite cell line (Life Technologies, Madison, WI, USA) containing a beta-lactamase reporter gene under the control of an UAS response element was used to screen Tox21 10K compound library.
Tox21 Assay Protocol Summary:
ER-beta-UAS-bla HEK293T cells were dispensed at 2,000 cells/4 uL of assay medium containing 2% charcoal stripped FBS per well into black wall/clear-bottom 1536-well plates using a Multidrop Combi (ThermoFisher Scientific, Waltham, MA) dispenser. After the assay plates were incubated at a 37C and 5% CO2 for 6 hr, 23 nL of compounds dissolved in DMSO, positive controls or DMSO only was transferred to the assay plate by a Pintool station (Kalypsys, San Diego, CA), followed by addition of 1 uL (1nM as final concentration) of 17-beta-estradiol (E2) in assay medium using a BioRAPTR FRD (Flying Reagent Dispenser, Aurora Discovery, San Diego, CA). The plates were incubated at 37C and 5% CO2 for 16 hr. Then 1 uL of LiveBLAzerTM B/G FRET substrate was added using a Flying Reagent Dispenser, the plates were incubated at room temperature for 2 hours, and fluorescence intensity was measured by an Envision plate reader (PerkinElmer, Shelton, CT).
For orientation: Quantitative high-throughput screening tests each substance at several concentrations.
`CC(C)CC(=O)CC(C)C`: the Potency entry is “inactive”.

As for `CC(=O)OCC(=O)[C@@]12N=C(C)O[C@@H]1C[C@H]1[C@@H]3CCC4=CC(=O)C=C[C@]4(C)[C@H]3[C@@H](O)C[C@@]12C`, the Potency result was “inactive”. In the case of `CC(C)(N)CO`, the Potency result was “inactive”. The same measure, in the same setting: with `CCCCCCCCCCCCS` the entry was “inactive”. The same measure, in the same setting: the same measure for `CCCCCC(N)=O`: “inactive”; for `CCCCCC/C(C=O)=C\c1ccccc1`: “inactive”. The same measure, in the same setting: the same measure for `OC[C@H]1O[C@@](CO)(O[C@H]2O[C@H](CO)[C@@H](O)[C@H](O)[C@H]2O)[C@@H](O)[C@@H]1O`: “inactive”; for `CCCCCCOCCO`: “inactive”; for `OCCOCCOCCO`: “inactive”. For the molecule `COc1cc(Cc2cnc(N)nc2N)cc(OC)c1OC`, the Potency entry is “inactive”. The same measure, in the same setting: with `CC(c1cc2ccccc2s1)N(O)C(N)=O` (stereo not given) the entry was “inactive”; with `c1ccc(OCCOc2ccccc2)cc1`, “inactive”; with `O=P(OC(CCl)CCl)(OC(CCl)CCl)OC(CCl)CCl`, 54.5 µM (active).

As to `CCN(CC)CCCC(C)Nc1ccnc2cc(Cl)ccc12` (stereo not given), the activity, negative = inhibition was -11.4% [at 8.39 µM] (inactive).

For the molecule `CC1=C(C)S(=O)(=O)CCS1(=O)=O`, the Potency entry was “inactive”. `C#C[C@]1(O)CC[C@H]2[C@@H]3CCC4=CC(=O)CC[C@@H]4[C@H]3CC[C@@]21C`: the Potency result is “inactive”. For `CC(=O)Nc1cccc(O)c1`, the Potency result is “inactive”. On the same count and under the same terms, the same measure for `CSCCC=O`: “inactive”; for `C=C(C)C(=O)O[C@H]1C[C@@H]2CC[C@@]1(C)C2(C)C`: “inactive”; for `CC1CCC2CC1C2(C)C` (stereo not given): “inactive”. On the same count and under the same terms, with `O=C1CCC(N2C(=O)c3ccccc3C2=O)C(=O)N1` (stereo not given) the entry was “inactive”; with `CN(C)CCOCCN(C)C`, “inactive”; with `Cc1ccc2oc(=O)ccc2c1`, “inactive”. The same measure, in the same setting: the same measure for `O=C=NCCCCCCN=C=O`: “inactive”; for `Cc1cccnc1`: “inactive”.

With `O=C(Oc1ccccc1)c1ccccc1`, the Potency result is “inactive”.

On to `CC1=CC(=O)NS(=O)(=O)O1`, for which the Potency result was “inactive”. Still for that read-out and setting: with `COCCCOc1ccnc(CS(=O)c2nc3ccccc3[nH]2)c1C` (stereo not given) the entry was “inactive”; with `O=c1[nH]c(=O)n([C@H]2C[C@H](O)[C@@H](CO)O2)cc1Br`, “inactive”. Same read-out and setting: the same measure for `CCN(CC)c1ccc(C(=O)c2ccccc2C(=O)O)c(O)c1`: “inactive”.

As to `CCCCC(CC)CO` (stereo not given), the Potency entry is “inactive”. On the same count and under the same terms, the same measure for `N[C@@H](Cc1cc(I)c(Oc2cc(I)c(O)c(I)c2)c(I)c1)C(=O)O`: “inactive”; for `CCCCC(CC)COC(=O)C(C#N)=C(c1ccccc1)c1ccccc1` (stereo not given): 19.3 µM (active). Take `CCC(O)OCCCOC` (stereo not given): the Potency result is “inactive”.

Regarding `CC(=O)CC(=O)Nc1ccccc1`, the Potency result is “inactive”. Regarding `CC(=O)CC(=O)Nc1ccccc1C`, the Potency entry was “inactive”. Still for that read-out and setting: with `O=C(O)c1ccc2c(c1)C(=O)OC2=O` the entry was “inactive”; with `O=C(O)c1ccccc1C(c1ccc(O)cc1)c1ccc(O)cc1`, “inactive”. Same read-out and setting: with `O=C(CC(C(=O)OC1CCCCC1)S(=O)(=O)O)OC1CCCCC1` (stereo not given) the entry was “inactive”. Still for that read-out and setting: the same measure for `C[Si](O[Si](C)(C)C)O[Si](C)(C)C`: “inactive”.
